Experimental data reported in PubChem BioAssay AID605 (National Center for Advancing Translational Sciences (NCATS), 2007).
Screen size: about 71,000 compounds; about 35 (0.05%) were called active. Calls follow the shape of the dose curve; as a rule, active = well fitted curve in the direction sought with a large enough effect; inconclusive = small, poorly fitted or top-dose-only effect, or effect the other way; inactive = flat fitted curve, though single readings scatter. These entries were drawn from the full list.

molecular target: tRNA threonylcarbamoyladenosine biosynthesis protein TsaE (Escherichia coli (strain K12)) (UniProt P0AF67); assay: qHTS Assay for Inhibitors of YjeE; details: purified YjeE enzyme, qHTS inhibition assay
Experimental: NIH Molecular Libraries Screening Centers Network [MLSCN]
NIH Chemical Genomics Center [NCGC]
Assay Provider: Eric Brown, McMaster University
YjeE is an essential E.coli protein of unknown function that binds adenosine diphosphate (ADP). A complex of YjeE and BODIPY Texas Red-labeled ADP probe (Invitrogen, catalog number A22359) is incubated with library members. Inhibitors of YjeE-ADP binding are detected by a decrease in the fluorescence polarization (FP) of the fluorophore. Purified YjeE was supplied by Chand Mangat and Eric Brown, McMaster University.
NCGC Assay Protocol Summary:
2 uM probe/10 uM YjeE in columns 1, 2, 5-48. Titration of ADP control (from 40 mM, then 1:2) pin-transferred to top half of column 2. Column 1 and bottom half of column 2 are neutral.
Two and a half uL of reagents were dispensed to 1536-well Greiner black plates. Compounds and controls (20 nL) were transferred via Kalypsys PinTool. The plates were incubated for 15 min at room temperature, and then read on ViewLux (Perkin-Elmer) High-throughput CCD imager using BODIPY polarization filter set and 30 seconds exposure time. During dispense, reagent bottle was kept submerged into 4 deg C water bath and all liquid lines were covered with aluminum foil to minimize probe and protein degradation.
Keywords: NIH Roadmap, MLSCN, MLI, MLSMR, qHTS, NCGC, YjeE

outcome, inactive:
CCCCC(CC)CN (stereo not given), Cc1ccccc1Nc1nc(N)nc(CN2CCN(c3ccccn3)CC2)n1, COc1c(F)c(F)c(-c2csc(N)n2)c(F)c1F, COC(=O)[C@H]1C[C@@H]1[C@H](NC(=O)Oc1ccc(F)cc1)c1ccccc1, COC(=O)C(C)C1Sc2ccccc2NC1=O (stereo not given), CC(C)(CNCC(O)c1ccccc1)N1CCOCC1 (stereo not given), Cc1cnc(CNc2ncncc2-c2ccccc2Cl)cn1, COc1ccc(C2C3=C(OC(C)=O)c4ccccc4C3=Nc3c2c(=O)n(C)c(=O)n3C)cc1 (stereo not given), Cn1c(-c2ccc(C(=O)c3ccccc3)s2)nc2ccccc21, COc1ccccc1-c1nc(C(F)(F)F)c(OC)o1, Nc1nc(N)c2[nH]c(CNc3ccc(C(=O)O)cc3)nc2n1, CCCc1nc2ccccc2c(=O)n1/N=C/c1ccc(O)c(O)c1, CC(C)[C@@H](CC(=O)N[C@@H]1CCNC[C@H]1C(=O)N[C@H](CC(=O)N[C@@H](CCC(=O)O)CC(=O)O)Cc1ccccc1)NC(=O)C[C@H](CO)NC(=O)[C@@H]1CNCC[C@H]1N, COc1ccc2nc(NC3=NCN(CC4CCCO4)CN3)nc(C)c2c1 (stereo not given), Cc1cc(OCC(=O)O)c(Cl)cc1Cl, Cc1cc(NC(=O)COC(=O)c2ccc(F)c(S(=O)(=O)N3CCOCC3)c2)no1, COc1ccc(C(=O)CSc2nccc(=O)[nH]2)cc1, CCOC(=O)c1ccc(NC(=O)CS(=O)(=O)c2cn(CC)c3ccccc23)cc1, Cc1cc(=O)[nH]c(SCC(N)=O)c1C#N, CSCCC(NC(=O)c1ccc(=O)n(C)n1)c1nc2ccccc2[nH]1 (stereo not given), O=C(NCc1ccc(Cl)cc1)c1cc2c(nc3sccn32)s1, CC(C)(C)NCC[C@@H](O)c1cc(C(F)(F)F)nc2c(C(F)(F)F)cccc12, COc1nc(Oc2ccc(=O)n(C)n2)nc(N(C)C)n1, CCCCNC(=O)CSc1nccn1Cc1ccccc1, C1CCC2OC2C1 (stereo not given), O=c1c(-c2cc(F)cc(F)c2)nc2cnc(Oc3ccccc3)nc2n1C[C@H]1CCCO1, CCOC(=O)c1ccc(NC(=O)CSc2nnc(COc3ccccc3OC)n2C)cc1, C[C@]1(C(=O)NCCc2c[nH]c3ccccc23)C=C[C@@H](Cc2ccccc2)N1C(=O)c1ccccc1, N#Cc1ccc(C(c2nnnn2CCc2ccccc2)N2CCCCCC2)cc1 (stereo not given), COc1ccc(N2C(=O)C3CCCN3C2c2cccs2)cc1 (stereo not given), COc1ccc(C)cc1S(=O)(=O)NC1CCCCC1, O=C1c2oc3ccccc3c(=O)c2C(c2cccc(O)c2)N1c1ccccn1 (stereo not given), CC(=O)CC(C)C, COC(=O)N1CCC2(CCCN(Cc3ccccc3OC)C2)CC1, COc1ccc(OC)c(Nc2nc(-c3ccc(O)c(O)c3)cs2)c1, FC(F)(F)c1ccccc1-c1cc(NCc2ccccc2)ncn1, CN1[C@@H]2CC[C@H]1CC(NC(=O)c1nn(C)c3ccccc13)C2 (stereo not given in full), C[C@]12CC[C@@H]3C(=CCc4cc(O)ccc43)[C@@H]1CCC2=O, Cc1cc(=O)n(C)c(=O)n1CCCNc1ccccc1, CC(C)c1ccc2c([Si](C)(C)C)c3c(nc2c1)-c1cccc(=O)n1C3, COc1ccc(N2C(=O)CCC(C(=O)N(C)C3CCCCC3)C2c2ccc(OC)c(OC)c2)cc1 (stereo not given), C[N+](C)(CCCCCC[N+](C)(C)CCCN1C(=O)c2cccc3cccc(c23)C1=O)CCCN1C(=O)c2cccc3cccc(c23)C1=O, COc1ccc(Cl)cc1S(=O)(=O)N1CCN(CC(=O)C(C)(C)C)CC1, CN1CCN(S(=O)(=O)c2ccc3[nH]cc(C(=O)O)c(=O)c3c2)CC1, Cc1ccc(C)c(N2CCN(C(=O)CCc3nc4ccccc4[nH]3)CC2)c1, O=Cc1c(Cl)cccc1Cl, COc1cccc(N(CC(=O)Nc2cccc(N(C)S(C)(=O)=O)c2)S(C)(=O)=O)c1, COc1ccccc1NC1=NC2(CCCC2)N=C(N)N1, CCOc1ccc2[nH]c(=O)c(C(c3nnnn3CCOC)N3CCOCC3)cc2c1 (stereo not given), COC(=O)C1(C)C=CC2(CCCCC2)N1C(C)=O (stereo not given), CC/C=C/C/C=C/C/C=C/CCCCCCCC(=O)OCC, O=C(OC(C(=O)NC1CCCC1)c1ccc(F)cc1)c1ccno1 (stereo not given), O=c1cnc2cnc(Nc3ccccc3)nc2n1Cc1ccc(F)cc1, COCCn1c(SCC(=O)Nc2cc(Cl)ccc2OC)nc2c(c1=O)SC(C)C2 (stereo not given), C=C(C)c1cccc(C(C)(C)NC(=O)N2CCN(c3ncccn3)CC2)c1, O=C(Cl)c1ccccc1[N+](=O)[O-], CCOC(=O)CN(C(=O)CN1CCOCC1)c1ccc(Br)cc1, CC(C)NC(=O)N1CC[C@@]2(CCCN(C(=O)c3ccco3)C2)C1, S=c1[nH]nc(SCc2ccccc2Cl)c2[nH]cnc12, CSc1cccc(NC(=O)CSc2ccccc2)c1, Cc1ccc2oc(=O)c3cnn(CC(=O)N4CCN(c5ccccn5)CC4)c3c2c1, O=C(CNS(=O)(=O)c1cccc(C(F)(F)F)c1)Nc1ccccc1F, COC(=O)[C@@]1(Cc2ccccc2)[C@H]2c3cc(C(=O)N4CCCC4)n(Cc4ccc(C)o4)c3C[C@H]2CN1C(=O)c1ccccc1, COc1ncc2nc(-c3ccc(Cl)cc3)c(=O)n(C)c2n1, CC(c1ccco1)N(C(=O)c1ccc(S(=O)(=O)N2CCCCC2)cc1)c1ccccn1 (stereo not given), CC(C)NS(=O)(=O)c1ccc(OCC(=O)Nc2ccc3c(c2)OCCO3)cc1, Cc1ccc(-n2c(SCC(=O)Nc3ccc4c(c3)OCO4)nnc2-c2ccoc2C)cc1, CCOC(=O)NC(C(F)(F)F)(C(F)(F)F)P(=O)(c1ccccc1)c1ccccc1, CCCC(=O)N1c2ccc(-c3csc(N)n3)cc2CC1C (stereo not given), Cc1ccc(O)c(NC(=O)COc2cc(C)ccc2C)c1, COc1ccc(-c2nc3cnc(N(C)C)nc3n(Cc3cccs3)c2=O)cc1, O=C(Cl)c1ccc([N+](=O)[O-])cc1, Cc1cc(C)cc(N)c1, CCOC(=O)N1CCN(C(=O)C2CC(c3ccc(F)cc3)=NO2)CC1 (stereo not given), Cc1ccc2c(c1)N(CC(=O)N1CCCc3ccccc31)C(=O)C(C)O2 (stereo not given), CCOc1cccc(/C(O)=C2/C(=O)C(=O)N(CCOC)C2c2ccncc2)c1 (stereo not given), CC1CC(C)CN(CC(=O)Nc2ccc(S(N)(=O)=O)cc2)C1 (stereo not given), CN(c1ccc(C(=O)N2CCc3ccccc3C2)cc1)S(C)(=O)=O, COc1ccccc1N1CCN(C(=O)c2cc3c(-c4ccc(Cl)cc4)nn(C)c3s2)CC1, Cn1c(CC(=O)Nc2ccccc2)nnc1SCC(=O)c1ccccc1, Cc1nnc(NC2=NCCCCC2)o1, Cn1cc(-c2nc3cnc(N4CCNCC4)nc3n(CCc3ccccc3)c2=O)c2ccccc21, COc1cccc(Nc2ncc3ncc(=O)n(C4CC4)c3n2)c1, CNC(=O)C1(C)C=CC2(CCCCC2)N1C(C)=O (stereo not given), COc1ccccc1CNc1ncnc2ccc(-c3ccc4c(c3)OCO4)cc12, COC(=O)[C@@]1(Cc2ccc(OC)cc2)[C@H]2c3cc(C(=O)N4CCCC4)n(Cc4ccc(OC(F)(F)F)cc4)c3C[C@H]2CN1C(=O)c1ccccc1, O=C(O)c1cccc(S(=O)(=O)NCCO)c1, COc1ccc(N)c(C)c1, O=C(Cn1ccc(=O)[nH]c1=O)Nc1ccc(C(=O)O)c(O)c1, COc1ccc(CC(=O)Nc2c3c(nn2-c2cccc(Cl)c2)CS(=O)C3)cc1 (stereo not given), COCCCN1C(=O)C(=O)/C(=C(/O)c2ccc3c(c2)CC(C)O3)C1c1cccnc1 (stereo not given), Cn1cc(-c2nc3cncnc3n(-c3ccccc3)c2=O)c2ccccc21, Cc1cc(Cl)c(S(=O)(=O)NCCC(=O)O)cc1OCC(N)=O, Cc1ccnc(SCCn2c(Br)nc3c2c(=O)[nH]c(=O)n3C)n1, CC(=NCc1ccc2c(c1)OCO2)C1=C(O)c2ccccc2C1=O, Cc1ccc2c(c1)sc1ncc(NC(=O)c3ccccc3)c(=O)n12, CCCCOc1ccc(Cl)cc1CSc1nncn1N, CCN(Cc1cc2cc(C)ccc2[nH]c1=O)S(=O)(=O)c1ccccc1, CSCC[C@H](NC(=O)NCCc1ccc(F)cc1)C(=O)O, O=C(Cn1cc2c(n1)CCCCC2)NCCN1CCOCC1, CC(=O)Nc1ccc(NC(=O)CN2CCCC(C)C2)c(Cl)c1 (stereo not given), COCCn1c(=O)c(-c2cccc(F)c2)nc2cncnc21, Oc1cc2c(cc1O)CN(C(=S)NCCc1ccc(Cl)cc1)CCC2, CN=C(NC#N)NCCSCc1nc[nH]c1C, COC(=O)c1nc(NC(=O)c2ccc(Cl)cc2)n[nH]1, NC(=O)CCCC1=NS(=O)(=O)c2ccccc2N1, COC(=O)c1c(NC(=O)CSc2nncs2)sc2c1CCCCC2, CC(=O)N(CC1CCCO1)C1(C(=O)NC2CCCC2)CCCCC1 (stereo not given), COc1ccc2[nH]cc(CCNc3nc(-c4cccc(NS(C)(=O)=O)c4)nc4ccccc34)c2c1, CCCCCN(C(=O)NC(=O)Nc1ccccc1OC)S(C)(=O)=O
